± gives the standard deviation.
Columns and labels:
Assay in all cases: peptide microarray binding signal (635 nm), min-max normalized on array (fraction of array maximum); higher = stronger binding
[1] = target: T1, HaloTag-ATRX ADD domain (163-292)
T1 chain: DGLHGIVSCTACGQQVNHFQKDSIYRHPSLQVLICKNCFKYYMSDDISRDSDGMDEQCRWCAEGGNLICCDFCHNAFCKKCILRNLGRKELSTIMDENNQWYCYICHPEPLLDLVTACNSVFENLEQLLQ
How it was run: (§1)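 Binding signal is the mean intensity of triplicate spots, min-max scaled within each library. Histone 13-mer peptide–cellulose conjugates were spotted in triplicate on nitrocellulose with a Cy3 tracer and blocked overnight at 4°C. Probing lasted 1 h at 4°C, either with biotin-labelled HaloTag reader fusions (10 nM to 1 μM) and streptavidin-Alexa Fluor 647 or with rabbit histone antibodies (1:10,000 to 1:2,000) and anti-rabbit Alexa 647. An Axon GenePix 4000B read signal at 635 nm and misprints at 532 nm.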

[2] = target: HaloTag-ING2 PHD (mouse Ing2 200-280)
How it was run: as §1

[3] = target: anti-H3K4me3 antibody ab8580
How it was run: as §1

[4] = target: anti-H3K9me3 antibody ab8898
How it was run: as §1

[5] = peptide region: H3 50-62, peptide modifications: H3K56ac H3S57ph, binder concentration: 1:2,000 dilution
[6] = peptide region: H3 50-62, peptide modifications: H3K56ac H3S57ph, binder concentration: 1:10,000 dilution
[7] = peptide region: H3 50-62, peptide modifications: H3S57ph, binder concentration: 1:2,000 dilution
[8] = peptide region: H3 50-62, peptide modifications: H3S57ph, binder concentration: 1:10,000 dilution
[9] = peptide region: H3 73-85, peptide modifications: H3K79me2 H3T80ph, binder concentration: 1:2,000 dilution
[10] = peptide region: H3 73-85, peptide modifications: H3K79me2 H3T80ph, binder concentration: 1:10,000 dilution
[11] = peptide region: H3 73-85, peptide modifications: H3K79me1, binder concentration: 1:2,000 dilution
[12] = peptide region: H3 73-85, peptide modifications: H3K79me1, binder concentration: 1:10,000 dilution
[13] = peptide region: H3 50-62, peptide modifications: H3K56me2, binder concentration: 1:2,000 dilution
[14] = peptide region: H3 50-62, peptide modifications: H3K56me2, binder concentration: 1:10,000 dilution
[15] = peptide region: H3 73-85, peptide modifications: H3K79me1 H3T80ph, binder concentration: 1:2,000 dilution
[16] = peptide region: H3 73-85, peptide modifications: H3K79me1 H3T80ph, binder concentration: 1:10,000 dilution
[17] = peptide region: H3 73-85, binder concentration: 1:2,000 dilution
[18] = peptide region: H3 73-85, binder concentration: 1:10,000 dilution
[19] = peptide region: H3 50-62, peptide modifications: H3K56ac, binder concentration: 1:2,000 dilution
[20] = peptide region: H3 50-62, peptide modifications: H3K56ac, binder concentration: 1:10,000 dilution
[21] = peptide region: H3 50-62, peptide modifications: H3K56me2 H3S57ph, binder concentration: 1:2,000 dilution
[22] = peptide region: H3 50-62, peptide modifications: H3K56me2 H3S57ph, binder concentration: 1:10,000 dilution
[23] = peptide region: H3 50-62, peptide modifications: H3T58ph, binder concentration: 1:2,000 dilution
[24] = peptide region: H3 50-62, peptide modifications: H3T58ph, binder concentration: 1:10,000 dilution

EIRRYQKSTELLI [H3 50-62 E I R R Y Q Kac Sph T E L L I]
peptide microarray binding signal ([1]; peptide region: H3 50-62, peptide modifications: H3K56ac H3S57ph, binder concentration: 50 nM): 0.00069 ± 9.4e-06
peptide microarray binding signal ([1]; peptide region: H3 50-62, peptide modifications: H3K56ac H3S57ph, binder concentration: 500 nM): 0.00119 ± 4e-05
peptide microarray binding signal ([2]; peptide region: H3 50-62, peptide modifications: H3K56ac H3S57ph, binder concentration: 10 nM): 0.00197 ± 4.2e-05
peptide microarray binding signal ([2]; peptide region: H3 50-62, peptide modifications: H3K56ac H3S57ph, binder concentration: 100 nM): 0.000567 ± 6.4e-06
peptide microarray binding signal [3, 5]: 5.66e-05
peptide microarray binding signal [3, 6]: 0.000399 ± 2.6e-05
peptide microarray binding signal [4, 5]: 0.000861 ± 5.4e-05
peptide microarray binding signal [4, 6]: 0.000577 ± 6.2e-06

EIRRYQKSTELLI [H3 50-62 E I R R Y Q K Sph T E L L I]
peptide microarray binding signal ([1]; peptide region: H3 50-62, peptide modifications: H3S57ph, binder concentration: 50 nM): 0.000878 ± 5.7e-05
peptide microarray binding signal ([1]; peptide region: H3 50-62, peptide modifications: H3S57ph, binder concentration: 500 nM): 0.00167 ± 0.00017
peptide microarray binding signal ([2]; peptide region: H3 50-62, peptide modifications: H3S57ph, binder concentration: 10 nM): 0.00179 ± 2.8e-05
peptide microarray binding signal ([2]; peptide region: H3 50-62, peptide modifications: H3S57ph, binder concentration: 100 nM): 0.00085 ± 3.4e-05
peptide microarray binding signal [3, 7]: 0.000132 ± 5.8e-06
peptide microarray binding signal [3, 8]: 0.000228 ± 4.4e-06
peptide microarray binding signal [4, 7]: 0.000755 ± 0.00012
peptide microarray binding signal [4, 8]: 0.000461 ± 8.7e-06

EIAQDFKTDLRFQ [H3 73-85 E I A Q D F Kme2 Tph D L R F Q]
peptide microarray binding signal ([1]; peptide region: H3 73-85, peptide modifications: H3K79me2 H3T80ph, binder concentration: 50 nM): 0.00103 ± 3.4e-05
peptide microarray binding signal ([1]; peptide region: H3 73-85, peptide modifications: H3K79me2 H3T80ph, binder concentration: 500 nM): 0.000714 ± 1.2e-05
peptide microarray binding signal ([2]; peptide region: H3 73-85, peptide modifications: H3K79me2 H3T80ph, binder concentration: 10 nM): 0.002089 ± 1.2e-05
peptide microarray binding signal ([2]; peptide region: H3 73-85, peptide modifications: H3K79me2 H3T80ph, binder concentration: 100 nM): 0.000992 ± 1.1e-05
peptide microarray binding signal [3, 9]: 0.000283 ± 5.1e-06
peptide microarray binding signal [3, 10]: 0.000799 ± 5.8e-05
peptide microarray binding signal [4, 9]: 0.000438 ± 1.8e-05
peptide microarray binding signal [4, 10]: 0.000634

EIAQDFKTDLRFQ [H3 73-85 E I A Q D F Kme T D L R F Q]
peptide microarray binding signal ([1]; peptide region: H3 73-85, peptide modifications: H3K79me1, binder concentration: 50 nM): 0.00649 ± 0.00015
peptide microarray binding signal ([1]; peptide region: H3 73-85, peptide modifications: H3K79me1, binder concentration: 500 nM): 0.02 ± 0.0022
peptide microarray binding signal ([2]; peptide region: H3 73-85, peptide modifications: H3K79me1, binder concentration: 10 nM): 0.0116 ± 0.0014
peptide microarray binding signal ([2]; peptide region: H3 73-85, peptide modifications: H3K79me1, binder concentration: 100 nM): 0.00475 ± 0.00052
peptide microarray binding signal [3, 11]: 0.00198 ± 0.00026
peptide microarray binding signal [3, 12]: 0.00234 ± 9.2e-05
peptide microarray binding signal [4, 11]: 0.0079 ± 0.00033
peptide microarray binding signal [4, 12]: 0.00357 ± 0.00023

EIRRYQKSTELLI [H3 50-62 E I R R Y Q Kme2 S T E L L I]
peptide microarray binding signal ([1]; peptide region: H3 50-62, peptide modifications: H3K56me2, binder concentration: 50 nM): 0.01 ± 0.00043
peptide microarray binding signal ([1]; peptide region: H3 50-62, peptide modifications: H3K56me2, binder concentration: 500 nM): 0.0165 ± 0.0014
peptide microarray binding signal ([2]; peptide region: H3 50-62, peptide modifications: H3K56me2, binder concentration: 10 nM): 0.0135 ± 0.0033
peptide microarray binding signal ([2]; peptide region: H3 50-62, peptide modifications: H3K56me2, binder concentration: 100 nM): 0.00624 ± 0.00068
peptide microarray binding signal [3, 13]: 0.000868 ± 0.00013
peptide microarray binding signal [3, 14]: 0.00171 ± 8.6e-05
peptide microarray binding signal [4, 13]: 0.00953 ± 0.00056
peptide microarray binding signal [4, 14]: 0.00323 ± 0.0002

EIAQDFKTDLRFQ [H3 73-85 E I A Q D F Kme Tph D L R F Q]
peptide microarray binding signal ([1]; peptide region: H3 73-85, peptide modifications: H3K79me1 H3T80ph, binder concentration: 50 nM): 0.001034 ± 5.2e-06
peptide microarray binding signal ([1]; peptide region: H3 73-85, peptide modifications: H3K79me1 H3T80ph, binder concentration: 500 nM): 0.00181 ± 3.2e-05
peptide microarray binding signal ([2]; peptide region: H3 73-85, peptide modifications: H3K79me1 H3T80ph, binder concentration: 10 nM): 0.00281 ± 8.7e-05
peptide microarray binding signal ([2]; peptide region: H3 73-85, peptide modifications: H3K79me1 H3T80ph, binder concentration: 100 nM): 0.00135 ± 7.3e-05
peptide microarray binding signal [3, 15]: 0.000283
peptide microarray binding signal [3, 16]: 0.000342 ± 3.8e-06
peptide microarray binding signal [4, 15]: 0.000921 ± 0.00013
peptide microarray binding signal [4, 16]: 0.000634

EIAQDFKTDLRFQ [H3 73-85 E I A Q D F K T D L R F Q]
peptide microarray binding signal ([1]; peptide region: H3 73-85, binder concentration: 50 nM): 0.0048 ± 0.00013
peptide microarray binding signal ([1]; peptide region: H3 73-85, binder concentration: 500 nM): 0.0155 ± 0.00056
peptide microarray binding signal ([2]; peptide region: H3 73-85, binder concentration: 10 nM): 0.008 ± 0.00096
peptide microarray binding signal ([2]; peptide region: H3 73-85, binder concentration: 100 nM): 0.00248 ± 6.3e-05
peptide microarray binding signal [3, 17]: 0.000264 ± 5.6e-06
peptide microarray binding signal [3, 18]: 0.00228 ± 0.0003
peptide microarray binding signal [4, 17]: 0.00308 ± 0.00021
peptide microarray binding signal [4, 18]: 0.00236 ± 6.4e-05

EIRRYQKSTELLI [H3 50-62 E I R R Y Q Kac S T E L L I]
peptide microarray binding signal ([1]; peptide region: H3 50-62, peptide modifications: H3K56ac, binder concentration: 50 nM): 0.0121 ± 0.00021
peptide microarray binding signal ([1]; peptide region: H3 50-62, peptide modifications: H3K56ac, binder concentration: 500 nM): 0.0135 ± 0.0015
peptide microarray binding signal ([2]; peptide region: H3 50-62, peptide modifications: H3K56ac, binder concentration: 10 nM): 0.00913 ± 0.00065
peptide microarray binding signal ([2]; peptide region: H3 50-62, peptide modifications: H3K56ac, binder concentration: 100 nM): 0.0108 ± 0.00062
peptide microarray binding signal [3, 19]: 0.0016 ± 0.00024
peptide microarray binding signal [3, 20]: 0.00211 ± 0.00015
peptide microarray binding signal [4, 19]: 0.00222 ± 0.00049
peptide microarray binding signal [4, 20]: 0.00173 ± 6.6e-05

EIRRYQKSTELLI [H3 50-62 E I R R Y Q Kme2 Sph T E L L I]
peptide microarray binding signal ([1]; peptide region: H3 50-62, peptide modifications: H3K56me2 H3S57ph, binder concentration: 50 nM): 0.00113 ± 1.5e-05
peptide microarray binding signal ([1]; peptide region: H3 50-62, peptide modifications: H3K56me2 H3S57ph, binder concentration: 500 nM): 0.00124 ± 2.3e-05
peptide microarray binding signal ([2]; peptide region: H3 50-62, peptide modifications: H3K56me2 H3S57ph, binder concentration: 10 nM): 0.00269 ± 0.00012
peptide microarray binding signal ([2]; peptide region: H3 50-62, peptide modifications: H3K56me2 H3S57ph, binder concentration: 100 nM): 0.00128 ± 1.3e-05
peptide microarray binding signal [3, 21]: 0.000378 ± 3.9e-06
peptide microarray binding signal [3, 22]: 0.000342 ± 3.8e-06
peptide microarray binding signal [4, 21]: 0.000725 ± 3.3e-05
peptide microarray binding signal [4, 22]: 0.000634 ± 1.2e-05

EIRRYQKSTELLI [H3 50-62 E I R R Y Q K S Tph E L L I]
peptide microarray binding signal ([1]; peptide region: H3 50-62, peptide modifications: H3T58ph, binder concentration: 50 nM): 0.000784 ± 1.1e-05
peptide microarray binding signal ([1]; peptide region: H3 50-62, peptide modifications: H3T58ph, binder concentration: 500 nM): 0.00119 ± 3e-05
peptide microarray binding signal ([2]; peptide region: H3 50-62, peptide modifications: H3T58ph, binder concentration: 10 nM): 0.00209 ± 3.2e-05
peptide microarray binding signal ([2]; peptide region: H3 50-62, peptide modifications: H3T58ph, binder concentration: 100 nM): 0.000425 ± 4.9e-06
peptide microarray binding signal [3, 23]: 0.000151 ± 3.3e-06
peptide microarray binding signal [3, 24]: 0.000114 ± 1.3e-06
peptide microarray binding signal [4, 23]: 0.0006041 ± 5.5e-06
peptide microarray binding signal [4, 24]: 0.000519 ± 5.6e-06

Reference: the supplement of paper PMC4022240
